# Source: PubChem
# Shown are actives, neighbours in structure and some others; about 2.9% of the full set was active somewhere.
# TRPML1 blocker: blocks the human TRPML1 channel; Q9GZU1; TRPML1-inducible cells, Ca2+ dye fluorescence, FDSS; stronger effect = lower value; inhibition of EC80 agonist-evoked calcium signal; activity change, negative = inhibition, % (no concentration beside the values); 390,000 tested, 0.02% active; AID 624415; in the data active = activity change below about -50%; inconclusive = between about -30% and that limit;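 also: stimulus is agonist 54-4 at its EC80 concentration; % is scaled to controls: 0 for no effect and ±100 for the full control effect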
#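 Calcium fluorescence in TRPML1-DL cells induced overnight with Tet: a 110 s read after compound pin addition, then a 110 s antagonist read after challenge with 54-4 at 4 uM final (EC80).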
# DRD3 agonist: agonists of human D3 dopamine receptor. D3R DiscoveRx beta-arrestin cells, luminescence, 90 min. max activation, %. 410,000 tested, 0.58% active. AID 652048; in the data active = max activation above about 30%; also: 0% is about no effect
# Target sequence (P35462 whole entry, looked up): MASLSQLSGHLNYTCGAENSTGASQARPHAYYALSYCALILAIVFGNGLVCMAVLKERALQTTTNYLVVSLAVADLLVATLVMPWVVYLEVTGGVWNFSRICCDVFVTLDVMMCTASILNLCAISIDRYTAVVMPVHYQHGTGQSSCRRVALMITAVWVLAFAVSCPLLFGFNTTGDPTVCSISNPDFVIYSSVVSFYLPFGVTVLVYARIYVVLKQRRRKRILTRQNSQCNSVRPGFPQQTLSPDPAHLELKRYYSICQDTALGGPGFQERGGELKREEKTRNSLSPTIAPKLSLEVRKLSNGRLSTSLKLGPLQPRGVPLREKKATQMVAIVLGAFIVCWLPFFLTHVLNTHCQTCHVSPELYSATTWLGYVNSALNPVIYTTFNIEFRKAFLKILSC
#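 Agonist mode: compounds and dopamine controls were applied to plated cells for 90 min at 37 degrees C after an overnight attachment at 1500 cells/well. Luminescent read-out followed 30 - 60 minutes at room temperature with DiscoveRx detection reagent.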
# TRPML1 agonist: human mucolipin-1 channel agonism. TRPML1-expressing cells, Ca2+ dye fluorescence, FDSS. 410,000 tested, 0.12% active. activation, % (test concentration not listed); in the data active = activation above about 50%; inconclusive = mostly about 30% to 49%; also: 0% is about no effect
#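 Kinetic FDSS Ca2+ read in Tet-induced TRPML1-DL cells (ABD Ca8 dye plus quencher, 45-90 min RT loading): baseline, then compound, then 110 s agonist window; EC80 agonist 54-4 at 4uM final added afterwards for a 110 s antagonist window.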
# D3 antag: antagonists of human D3 dopamine receptor | D3R cells, DiscoveRx beta-arrestin luminescence, antagonist mode; stronger effect = lower value | max response, negative = inhibition, % | 360,000 tested, 2.5% active | AID 652054; in the data active = max response below about -50%; inconclusive = no clear call, values can overlap the other calls; also: % is scaled to controls: 0 for no effect and ±100 for the full control effect
#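 Cells plated overnight at 1500 cells/well, then exposed to library compounds with dopamine controls for 90 minutes at 37 degrees C. DiscoveRx reagent added for 30–60 minutes at room temperature; luminescence read, quantitative HTS format.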
# * marks the source's active call; other numbers are inactive results; ? = inconclusive; / = no result shown; ! = not active in a repeat.
SMILES,TRPML1 blocker,DRD3 agonist,TRPML1 agonist,D3 antag
COc1cc([N+](=O)[O-])ccc1NC(=O)N1CCC2(CC1)Nc1ccccc1-n1cccc12,-25.0,2.3,-0.4,/
O=c1nc2ccccc2c2n1CC(CN1CCN(c3ccc(F)cc3)CC1)N2 (configuration not stated),-7.8,-14.1,-0.3,-21.3
Cc1ccccc1CN1CC2=C(CCN(Cc3ccccc3)C2=O)N2CCN=C12,/,-12.1,1.0,-80.9*
COC(=O)c1cccc(-n2sc3ccccc3c2=O)c1,4.7,-34.7,0.7,-59.7*
Cc1c(N/N=C(\C#N)C(=O)c2ccccc2)c(=O)n(-c2ccccc2)n1C,-1.3,-19.9,0.7,-67.6*
S=C1NC[C@H](Cc2ccccc2)N1CC1CCN(CCCCc2ccccc2)CC1,-10.9,-41.5,-0.4,-92.6*
CCc1ccc(NC(=O)c2ccccc2SC)cc1,-16.8,30.1*,0.3,-13.0
OC(Br)C(O)C(O)N1CCCc2ccccc21 (configuration not stated),/,/,-0.7,/
COc1cc(CN2CCC(C(=O)NC(c3ccccc3)c3ccsc3)CC2)cc(OC)c1 (configuration not stated),/,-19.4,4.6,?
Cc1ccc(Sc2c(C)[nH]n(C(C)(C)C)c2=O)cc1,-9.7,-0.5,-0.5,-13.1
Nc1nc(CN2CCN(Cc3ccccc3)CC2)nc(Nc2ccc3c(c2)OCCO3)n1,0.1,-0.3,1.6,-59.4*
Cn1c(C(=O)NCc2cccc(F)c2)cc2cc(S(=O)(=O)N3CCCCC3)ccc21,-12.4,4.3,-0.1,/
COc1ccc(CNC(=O)c2cc(-c3ccccc3OC)on2)cc1,-7.0,-29.1,1.7,-62.7*
O=C(Nc1ccc2c(c1)OCCO2)C(CCc1ccccc1)N1CCC(Cc2ccccc2)CC1 (configuration not stated),/,-13.8,0.8,-69.1*
CCc1ccc(OCC(=O)NCC(c2ccc(OC)cc2)N2CCOCC2)cc1 (configuration not stated),-22.5,-38.8,0.3,/
Cc1nc(C(F)(F)F)c(C(=O)N/N=C(\N)c2ccccn2)s1,11.7,-3.9,-0.4,-51.9*
CC1=C(/C=C/C(C)=C/C=C/C(C)=C/C(=O)Nc2ccc(O)cc2)C(C)(C)CCC1,-19.8,69.1*!,-0.2,23.2
COc1ccc(N(CC(C)C)S(=O)(=O)c2nnc(NC(=O)c3cccs3)s2)cc1,18.2,-24.0,2.2,/
CN1CCN(c2ccc(NS(=O)(=O)c3ccc(Cl)cc3)cn2)CC1,-7.6,-18.3,-0.4,?
CCCCCCCCCC[n+]1ccc(/C=C/c2ccc(N(C)C)cc2)c2ccccc21,/,/,56.7*,/
COc1cccc(-c2cn3c(n2)sc2cc(C(=O)NC4CCCCCC4)ccc23)c1,19.7,4.7,1.5,/
Cn1c(=O)c([N+](=O)[O-])c(Cl)c2ccccc21,4.9,-21.4,5.5,-84.8*
O=C(Nc1cccc2ccccc12)c1csc([C@@H]2O[C@H](CO)[C@@H](O)[C@H]2O)n1,/,-2.2,-0.5,3.3
CCN(Cc1ccccc1)c1ccc(N=Nc2nn(C)c(C)c2[N+](=O)[O-])cc1,33.5,-11.7,1.6,-50.8*
COc1cc(/C=C2\CC/C(=C\c3ccc(OCCO)c(OC)c3)C2=O)ccc1OCCO,-28.1,1.3,106.9*,10.5
SMILES,TRPML1 blocker,DRD3 agonist,TRPML1 agonist,D3 antag
O=C(COC(=O)C12CC3CC(CC(Cl)(C3)C1)C2)NCc1ccco1,4.7,/,1.1,/
COc1cccc(-c2cc(C(=O)NCc3ccccc3)no2)c1,24.7,-6.3,1.6,/
CCCCn1c(=N)n(CCCOc2ccc(F)cc2)c2ccccc21,-7.0,2.1,0.3,/
O=C(NC(=S)Nc1cc(C(F)(F)F)ccc1Cl)c1ccccc1,5.1,-10.2,-0.1,?
CCN(C(=O)CSc1nnc2ccccn12)c1c(N)n(Cc2ccccc2)c(=O)[nH]c1=O,-7.6,30.5*,-0.8,9.8
O=Cc1ccnc2ccccc12,/,/,0.6,/
COc1cccc(-c2sc3ccc(OC)cc3c2-c2ccc(OCCN(C)C)cc2)c1,-8.5,-17.3,0.2,-78.6*
Cc1cc(Br)ccc1NC(=O)CSc1c2c(nc3ccccc13)CCC2,34.1,-10.0,3.9,/
COc1cc(C2CC(=O)Oc3c(C(CCN4CCCC(C)C4)c4ccc(N(C)C)cc4)c(OC)cc(OC)c32)cc(OC)c1OC (configuration not stated),57.6,-74.7,0.3,-71.5*
Cn1ccc2c(-c3ccccc3F)cc3c(c21)C1CCC3C1 (configuration not stated),/,-4.8,-0.3,-54.3*
OCC1(Cc2ccc(Cl)cc2)CCN(Cc2ccccc2F)CC1,-9.5,-19.6,-0.4,?
CCOc1cccc(C2C=C(c3ccc4c(c3)OCO4)NC(c3ccc(Br)cc3)N2)c1O (configuration not stated),/,/,-0.5,/
CC1=C(C(=O)Nc2ccccc2)C(c2ccncc2)n2nc(SCc3ccccc3Cl)nc2N1 (configuration not stated),7.4,9.0,1.2,/
COc1ccc(C2=NN(C(=O)CCC(=O)O)C(c3ccc(OC)c(OC)c3)C2)cc1 (configuration not stated),3.7,3.6,0.0,-50.5*
C=CCNC(=S)NNC(=O)c1cccn(Cc2ccc(Cl)c(Cl)c2)c1=O,3.3,-37.9,-0.2,?
CCCCCCCCCCCCCCCC(=O)OC(C)C,/,5.5,/,/
O=C(CN1C(=O)COc2ccc(S(=O)(=O)N3CCCCCC3)cc21)NCCc1ccccc1,10.3,-15.4,0.5,/
COc1ccc(NCc2nc3ccccc3n2CCOc2ccccc2)cc1,15.2,-3.6,0.2,-11.6
CNC[C@H](CC1CCCCC1)NC[C@H](CO)NCC1(c2ccccc2)CC1,-2.4,-27.9,-0.5,12.1
CN(C)CCOCCOc1ccc(Cl)cc1C(C)(C)C,16.7,-12.2,4.2,?
Cc1cc(Sc2nc(N)ncc2[N+](=O)[O-])ncn1,14.7,-7.4,2.0,-60.2*
CC(=O)Nc1c2c3c(cccc3n(C)c1=O)C(=O)c1ccccc1-2,-1.7,-14.5,-0.3,-50.6*
O=C(CN1C(=O)COc2ccc(Cl)cc21)Nc1ccc(F)cc1,-8.0,5.2,1.9,/
O=C(Nc1ccccc1)c1nc[nH]c1C(=O)NCCNC(=O)c1[nH]cnc1C(=O)Nc1ccccc1,-11.2,69.0*,-0.8,134.0
O=[N+]([O-])c1cc(Cl)ccc1N1CCCC1,3.5,-3.8,-0.6,-1.7
Cc1ccc([N+](=O)[O-])c(OCCN2CCNCC2)c1,-4.0,26.6,0.2,-62.0*
O=C(c1ccco1)N1CCN(Cc2nnc(-c3cccc(Cl)c3)o2)CC1,6.5,36.9*,0.4,-6.7
CCN(CC)CCOC(=O)c1ccc(NC(=O)c2cc3cccc(OC)c3oc2=O)cc1,26.2,2.8,-0.6,/
O=C(CSc1nnnn1Cc1ccccc1)c1ccc(F)cc1,0.8,4.9,1.6,5.4
CCN(CC)c1ccc2cc(-c3nnc(-c4ccccc4)o3)c(=O)oc2c1,-15.4,-7.8,72.2*,1.7
